In the library only some 1.5% were active in any assay of this set; here they are far more common.
RECQ1 helicase = blocks DNA unwinding by human RECQ1 | P46063 | RECQ1 DNA unwinding, red fluorescence kinetic read | Potency, µM (top dose mostly 57.3 µM), for inactives: top-dose activity, negative = inhibition, hits mostly inhibitors | actives 0.54% (n = 240,000);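 also: potency is read from the fitted curve at half-maximal effect; plate controls were vehicle for no effect and no enzyme for full effect; nearly all actives have a fitted effect of over 30% in size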
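50 nM RECQ1T1 preincubated 15 min with compound in Tris pH 8.0 buffer with MgCl2, DTT, Tween-20 and 2.5 ug/ml poly(dI-dC); started with 200 nM TAMRA/BHQ-2 forked duplex and 2 mM ATP. Unwinding read as fluorescence (525/598 nm), two reads 2 h apart.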
BLM helicase inh-1 = inhibitors of human Bloom syndrome helicase BLM. Potency, µM (top dose mostly 56.1 µM), inactives show top-dose activity change, negative = inhibition, hits mostly inhibitors. actives 0.2% (n = 350,000). recombinant BLM DNA unwinding, fluorescence dequenching. P54132;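 also: potency is read from the fitted curve at half-maximal effect; plate controls were vehicle for no effect and no enzyme for full effect; nearly all actives have a fitted effect of over 35% in size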
Target sequence (P54132 whole entry, looked up): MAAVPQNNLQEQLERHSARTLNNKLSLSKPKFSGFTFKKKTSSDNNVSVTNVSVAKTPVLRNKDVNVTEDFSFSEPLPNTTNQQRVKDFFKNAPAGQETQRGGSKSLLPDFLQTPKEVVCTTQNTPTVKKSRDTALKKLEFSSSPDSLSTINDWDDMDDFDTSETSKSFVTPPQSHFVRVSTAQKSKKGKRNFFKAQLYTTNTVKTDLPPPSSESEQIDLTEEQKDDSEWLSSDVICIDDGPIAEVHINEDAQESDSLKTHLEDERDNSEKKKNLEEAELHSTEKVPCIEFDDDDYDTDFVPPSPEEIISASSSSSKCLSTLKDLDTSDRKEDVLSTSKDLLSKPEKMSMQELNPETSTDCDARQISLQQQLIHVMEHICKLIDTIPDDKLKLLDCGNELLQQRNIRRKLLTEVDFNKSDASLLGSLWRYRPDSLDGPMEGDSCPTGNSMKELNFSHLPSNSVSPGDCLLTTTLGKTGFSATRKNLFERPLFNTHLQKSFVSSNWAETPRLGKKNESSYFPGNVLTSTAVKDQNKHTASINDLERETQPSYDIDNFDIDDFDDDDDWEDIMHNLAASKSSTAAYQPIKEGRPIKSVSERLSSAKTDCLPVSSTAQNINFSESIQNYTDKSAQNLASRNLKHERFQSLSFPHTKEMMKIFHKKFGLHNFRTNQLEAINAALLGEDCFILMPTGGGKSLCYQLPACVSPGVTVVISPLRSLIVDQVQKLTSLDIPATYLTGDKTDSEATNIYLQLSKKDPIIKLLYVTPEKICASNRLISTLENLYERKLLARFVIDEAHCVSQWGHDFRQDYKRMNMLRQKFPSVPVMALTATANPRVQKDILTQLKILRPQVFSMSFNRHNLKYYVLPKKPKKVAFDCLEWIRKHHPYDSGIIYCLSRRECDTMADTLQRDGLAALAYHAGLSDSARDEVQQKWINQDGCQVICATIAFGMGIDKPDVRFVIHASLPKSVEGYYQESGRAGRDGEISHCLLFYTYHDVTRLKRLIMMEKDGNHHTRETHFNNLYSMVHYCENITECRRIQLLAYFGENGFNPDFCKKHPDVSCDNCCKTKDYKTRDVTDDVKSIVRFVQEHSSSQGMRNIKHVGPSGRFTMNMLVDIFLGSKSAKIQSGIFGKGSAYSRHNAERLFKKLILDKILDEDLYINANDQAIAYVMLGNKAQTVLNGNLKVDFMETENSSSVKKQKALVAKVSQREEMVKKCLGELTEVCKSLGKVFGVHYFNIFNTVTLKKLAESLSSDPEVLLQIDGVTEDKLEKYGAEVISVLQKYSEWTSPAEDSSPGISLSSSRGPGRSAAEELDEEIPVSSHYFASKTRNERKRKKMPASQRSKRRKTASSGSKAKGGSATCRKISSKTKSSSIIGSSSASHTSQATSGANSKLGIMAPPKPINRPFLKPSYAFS
FEN1 inh = blocks human flap endonuclease 1; P39748; Recombinant FEN1 flap cleavage, fluorescence, 15 min; Potency, µM (titrated, usually from 114 µM), for the others: top-dose activity change, negative = inhibition, most hits filed as inhibitors; actives 0.35% (n = 390,000); AID 588795; also: potency is read from the fitted curve at half-maximal effect; % is scaled to controls: 0 for no effect and ±100 for the full control effect; nearly all actives have a fitted effect of over 65% in size
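FEN1 at 10 nM, compound pretreatment for 15 min (room temperature), 50 nM final substrate to initiate; endpoint reads at 0 and 15 min; DMSO-only plates used as vehicle background.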
WRN helicase inh-1 = inhibitors of human WRN helicase | Q14191 | WRN helicase unwinding, fluorescent forked duplex, kinetic | Potency, µM (doses to about 114 µM), for inactives: top-dose activity change, negative = inhibition, actives largely listed as inhibitors | actives 0.46% (n = 360,000); also: potency is read from the fitted curve at half-maximal effect; % is scaled to controls: 0 for no effect and ±100 for the full control effect; nearly all actives have a fitted effect of over 55% in size
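Screening of the MLSMR collection measured strand separation of a quenched forked DNA duplex (100 nM) by 20 nM WRN with 2 mM ATP, all final. Compounds were preincubated with enzyme 15 min at room temperature.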
PI5P4K alpha inh = blocks human PI5P4K alpha kinase activity; PI5P4Kalpha enzyme, ADP-Glo luminescence, 60 min; active compounds read low; max response, %; actives 1.2% (n = 330,000); active = max response of -50% or lower; inconclusive = between -30% and -50%; inactive = -30% or higher; also: value at the top dose of about 77 µM; % is scaled to controls: 0 for no effect and ±100 for the full control effect
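ADP-Glo luminescence end-point after a 60 min room-temperature kinase reaction. PI5P4Kalpha and substrate in HEPES pH 7.4 buffer with EGTA, 0.1% CHAPS and 5% DMSO; ATP at 5 microM final.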
APEX1 inh = APE1 (human) endonuclease inhibition; recombinant APE1, TAMRA/BHQ-2 abasic DNA cleavage fluorescence; actives 0.35% (n = 350,000); Potency, µM (titrated, usually from 65.8 µM), for the others: at the top dose activity change, negative = inhibition, most hits filed as inhibitors; AID 2517;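 also: potency is read from the fitted curve at half-maximal effect; plate controls were vehicle for no effect and reference inhibitor for full effect; nearly all actives have a fitted effect of over 55% in size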
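Measures dequenching upon AP-site incision of a 5'-TAMRA/3'-BHQ-2 THF-containing duplex, 50 nM; human APE1 0.75 nM after 15 min room-temperature exposure to compound; kinetic three-point read at one-minute spacing.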
WRN helicase inh-2 = confirmation of human WRN helicase inhibitors | shares compounds with WRN helicase inh-1 | actives 63% (n = 610) | WRN helicase DNA unwinding, fluorescence kinetic | AID 720497 | Potency, µM (top dose mostly 57.1 µM), for inactives: at the top dose activity, negative = inhibition, most hits filed as inhibitors; also: potency is read from the fitted curve at half-maximal effect; nearly all actives have a fitted effect of over 65% in size
TO DNA binding = binds DNA, flagged in WRN inhibitor counterscreen. shares compounds with WRN helicase inh-1. thiazole orange DNA binding displacement, fluorescence. Potency, µM (highest dose often 57.1 µM), without a hit: at the highest dose activity change, negative = inhibition, actives largely listed as inhibitors. actives 10% (n = 610). AID 720499;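 also: drop in dye fluorescence marks compound binding to DNA; potency is read from the fitted curve at half-maximal effect; % is scaled to controls: 0 for no effect and ±100 for the full control effect; nearly all actives have a fitted effect of over 60% in size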
BLM helicase inh-2 = BLM helicase inhibition, WRN selectivity check; shares compounds with WRN helicase inh-1; Recombinant BLM helicase DNA unwinding, red fluorescence; Potency, µM (highest dose often 57.1 µM), without a hit: top-dose activity change, negative = inhibition, most hits filed as inhibitors; actives 60% (n = 610); AID 720503; also: potency is read from the fitted curve at half-maximal effect; nearly all actives have a fitted effect of over 60% in size
ADP-Glo counter = interferes with ADP-Glo detection without enzyme present; shares compounds with PI5P4K alpha inh; ADP-Glo detection counter-screen, luciferase luminescence, no enzyme; Potency, µM (series often up to 76.9 µM), without a hit: at the top dose activity change, negative = inhibition, hits mostly inhibitors; 1,100 tested, under 10 active; AID 743285
Starred values were filed as active, the others as inactive; i = inactive; ? = inconclusive; . = no result shown; [ ] = dose if it differs, or a comment. Unless noted, calls follow the shape of the dose curve; as a rule, active = well fitted curve in the direction sought with a large enough effect; inconclusive = small, poorly fitted or top-dose-only effect, or another doubt; inactive = no such curve, though single readings can be large; an effect the other way counts as inactive or inconclusive.

SMILES | RECQ1 helicase | BLM helicase inh-1 | FEN1 inh | WRN helicase inh-1 | PI5P4K alpha inh | APEX1 inh | WRN helicase inh-2 | TO DNA binding | BLM helicase inh-2 | ADP-Glo counter
O=C(CCn1c(=O)c2ccccc2n(Cc2ccc(F)cc2Cl)c1=O)NCc1ccc2c(c1)OCO2 | . | 0% | -6% | . | . | . | . | . | . | .
CCCN(Cc1cccs1)C(=O)Nc1cc(C)ccc1OC | . | -7% | -2% | . | . | . | . | . | . | .
Cc1cc(C)cc(-n2ccn(CC(=O)c3ccc(F)cc3)c(=O)c2=O)c1 | . | -1% | 9% | . | . | . | . | . | . | .
COc1ccc(C(=O)c2cn(CC(=O)Nc3ccc4c(c3)OCCO4)c3ccc(OC)cc3c2=O)cc1 | . | 10µM* | 40µM* | . | . | . | 12µM* | 7.6µM* | 7.6µM* | .
CCN1CCC(O)(/C=C/c2ccc(C(C)C)cc2)C(C(=O)/C=C/c2ccc(C(C)C)cc2)C1 (configuration not stated) | . | . | -25% | 16µM* | -1 | . | -28% | -30% | ? | .
O=C(O)c1ccc(-n2cccc2/C=C2\SC(=O)N(Cc3cccc(Cl)c3)C2=O)cc1 | . | . | . | . | . | . | 19µM* | -18% | 14µM* | .
CO[C@H]1C=CO[C@@]2(C)Oc3c(C)c(O)c4c(O)c(c5c(nc6cc(C)ccn65)c4c3C2=O)NC(=O)/C(C)=C\C=C[C@H](C)[C@H](O)[C@@H](C)[C@@H](O)[C@@H](C)[C@H](OC(C)=O)[C@@H]1C | . | . | . | . | . | -1% | . | . | . | .
C/C=C(\C)NNC(=O)Cc1ccc(OC)cc1 | . | . | 3% | . | . | . | . | . | . | .
NC(=O)c1c(NC(=O)CN2CCCC2)sc2c1CCCC2 | -2% | -1% | 6% | -28% | -53* | -7% | . | . | . | 3%
O=C(/C=C/c1cccc2ccccc12)c1ccncc1 | -6% | -7% | -11% | ? | 4 | 3% | -17% | -11% | -14% | .
C/C(=N\NC(=O)c1cc(C)nc2ccccc12)c1ccco1 | -3% | -2% | 6% | -8% | 3 | 1% | . | . | . | .
C/C(N)=C(/C#N)C(=O)CSc1nnc(Nc2cccc(C)c2)s1 | -10% | -15% | ? | ? | -50* | ? | -26% | -6% | ? | .
CCCCCCNC(=O)c1cc(-c2ccco2)nc2ccccc12 | i | -12% | -8% | 40µM* | -86* | 10% | ? | -23% | 17µM* | -9%
Cc1cc2nc(-c3cccc(Cl)c3)c(Cc3cccc(Cl)c3)n2c(C)c1Br | . | . | . | -7% | 0 | . | . | . | . | .
Cc1cc(C)cc(N2C(=O)CSC23C(=O)N(Cc2c(F)cccc2Cl)c2ccccc23)c1 (configuration not stated) | . | -4% | 3% | . | . | . | . | . | . | .
Cc1ccc(C)c(NC(=O)C(=O)NCCc2csc3nc(-c4ccccc4C)nn23)c1 | . | -9% | 7% | . | . | . | . | . | . | .
O=C(c1cccc(-n2cccc2)c1)N1CCN(S(=O)(=O)c2ccccc2)CC1 | . | . | ? | 18µM* | -69* | 1.5µM* | 4.3µM* | ? | 1.1µM* | 3%
Cc1ccc(C)c(NC(=O)CN(C)C(=O)c2cccc(-n3cccc3)c2)c1 | . | . | -18% | 50µM* | -60* | 3µM* | 22µM* | -2% | 11µM* | -1%
COC(=O)CN1C(=O)S/C(=C/c2ccc(N3CCCCC3)o2)C1=O | -19% | -17% | -11% | ? | . | -3% | . | . | . | .
COc1ccccc1N(CC(=O)NCc1ccco1)S(=O)(=O)c1ccc(C)cc1 | . | -30% | ? | 35µM* | -80* | 21µM* | 17µM* | 29% | 14µM* | -2%
Cc1ccccc1CN1C(=O)C(O)(CC(=O)c2ccccc2)c2cc(Cl)ccc21 (configuration not stated) | . | -10% | -28% | . | . | . | . | . | . | .
COc1ccc(C=NNC(=O)CCCCC(=O)NN=Cc2ccc(OC)cc2)cc1 | . | . | -1% | 9% | 3 | . | . | . | . | .
CCN1C(=O)C(CC(=O)Nc2ccc(OC)cc2)N(CCc2ccccc2)C1=S (configuration not stated) | -5% | -12% | -16% | -10% | 1 | 4% | . | . | . | .
Fc1ccc(-c2nc3ccccc3c3nc4ccccc4n23)cc1 | -3% | -3% | 5% | -7% | -2 | 0% | . | . | . | .
CN1CCN(/C=C2\SC(=S)NC2=O)CC1 | 0% | 1% | -1% | 1% | -12 | 16% | . | . | . | .
SMILES | RECQ1 helicase | BLM helicase inh-1 | FEN1 inh | WRN helicase inh-1 | PI5P4K alpha inh | APEX1 inh | WRN helicase inh-2 | TO DNA binding | BLM helicase inh-2 | ADP-Glo counter
COc1ccc(/C=C2\SC(=Nc3ccccc3Cl)NC2=O)c(OC)c1 | . | . | . | 2% | -20 | . | . | . | . | .
CCOC(=O)C1=C(C)N=c2sc(=Cc3cc(Cl)c(OCC(=O)O)c(Cl)c3)c(=O)n2C1c1cccc(OC)c1 (configuration not stated) | . | . | . | 79µM* | -74* | . | 30µM* | 21% | ? | .
O=C(NCc1cccs1)c1ccc2c(=O)n3nc(Nc4ccccc4)sc3nc2c1 | . | -27% | 12% | . | . | . | 19µM* | 158% | 3.4µM* | .
NC(=O)COc1ccc(/C=C2\C(=O)ON=C2c2ccccc2)cc1 | . | . | 1% | 40µM* | ? | 5% | 19µM* | ? | ? | .
Cc1ccc(C)n1/N=C1/NC(=O)CS1 | ? | ? | 32µM* | 16µM* | -52* | ? | 24µM* | -9% | 5.4µM* | .
CCC1=Nc2cc(C(=O)O)ccc2Sc2ccccc21 | -3% | -1% | 12% | 4% | -57* | -3% | . | . | . | -2%
CC(O)(c1ccccc1)c1nc(-c2ccncc2)cs1 (configuration not stated) | . | . | . | ? | -2 | . | ? | -27% | ? | .
N#Cc1c(-c2ccco2)nc(SCC(=O)Nc2cccc(Cl)c2)[nH]c1=O | 17% | -4% | -4% | ? | . | -9% | . | . | . | .
Cc1nc(N2CCN(C)CC2)c2nnn(Cc3ccccc3)c2n1 | . | . | 0% | . | . | . | . | . | . | .
CS(=O)(=O)Nc1ccc(C2=NN(C(=O)c3ccco3)C(c3cccc(F)c3)C2)cc1 (configuration not stated) | -15% | -6% | -13% | -12% | -65* | -5% | . | . | . | 0%

Screens as filed in PubChem BioAssay.
